Seven compounds from PubChem BioAssay (NCI) can be followed below.

Test systems include HCT-15 colon; HT29 colon; SNB-75 CNS; SNB-19 CNS; U251 CNS; PC-3 prostate; SK-MEL-5 melanoma; UACC-62 melanoma; LOX IMVI melanoma; SK-MEL-28 melanoma; SK-MEL-2 melanoma; EKVX NSCLC; SN12C renal; UO-31 renal; TK-10 renal; ACHN renal; CAKI-1 renal; A498 renal; CCRF-CEM leukemia; MOLT-4 leukemia.
Holding throughout (test): NCI-60 one-dose screen, 48 h (100 = growth as untreated, 0 = no growth, -100 = all killed)
Common to all, as to conditions: 10 µM unless noted

This is part of a sample that, as a whole, favours compounds with a hit. Of some 83,000 tested, about 20% had one in any assay.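 Results are percent growth after 48 hours of single-concentration exposure. 100 means growth as in untreated cells, lower positive values show inhibition; negative values down to -100 show cell death.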 A number with no mark means an inactive call. Active and inactive are the calls of the source. Rule for the calls: active = growth percent below 10; inactive = the rest.

For the compound `COC(=O)C1=Nc2ccc(F)cc2/C1=C\c1sc(Nc2ccc(O)cc2)nc1O`, the growth with HCT-15 colon was 74.3%; in the test on HT29 colon, 106%; in the test with SNB-75 CNS, 33.8%; with SNB-19 CNS it was 45.7%; with U251 CNS, 46.4%; with PC-3 prostate it was 52.1%. In addition, the growth was 60.3% in the test on SK-MEL-5 melanoma; 34.3% in the test on UACC-62 melanoma; 64% in the test with LOX IMVI melanoma; 66.1% in the test with SK-MEL-28 melanoma; 47.3% in the test with SK-MEL-2 melanoma; 89.8% with EKVX NSCLC. The growth in the test with SN12C renal is 85.7%; with UO-31 renal, 62.6%; in the test with TK-10 renal, 96.9%; in the test with ACHN renal, 84.9%; in the test on CAKI-1 renal, 55.5%; in the test with A498 renal it was 42.4%. In addition, the values for the growth with CCRF-CEM leukemia and in the test with MOLT-4 leukemia were 28.2% and 30.4%, respectively.

In the case of `O=C1/C(=C/c2ccccc2[N+](=O)[O-])COc2ccc(O)cc21`, the growth is -8.7% (active) in the test on HCT-15 colon; -20.8% (active) with HT29 colon; 43.2% in the test with SNB-75 CNS; 62.7% with SNB-19 CNS; 7.41% (active) with U251 CNS; 4.19% (active) with PC-3 prostate. Moreover, the growth in the test with SK-MEL-5 melanoma is 59.1%; in the test on UACC-62 melanoma it was 2.16% (active); in the test on LOX IMVI melanoma it was -66.1% (active); in the test on SK-MEL-28 melanoma, -5.79% (active); in the test with SK-MEL-2 melanoma, 57.1%; with EKVX NSCLC, 54.7%. Further, the growth is -17.2% (active) in the test with SN12C renal; -68.7% (active) with UO-31 renal; 27.4% in the test with TK-10 renal; -13.5% (active) in the test with ACHN renal; -15.3% (active) in the test on CAKI-1 renal; 85.8% with A498 renal. In addition, the growth in the test with CCRF-CEM leukemia is 0.864% (active); with MOLT-4 leukemia, 4.74% (active).

On to `C(/C=C/c1ccccc1)=Nc1ccc(CCc2ccc(N=C/C=C/c3ccccc3)cc2)cc1`, for which the growth with HCT-15 colon was 15.9%; in the test with HT29 colon it was 36.4%; with SNB-75 CNS, 116%; in the test with SNB-19 CNS, 88.1%; in the test on U251 CNS, 75%; in the test with PC-3 prostate it was 71.7%. The growth is 96.6% in the test on SK-MEL-5 melanoma; 73.6% in the test on UACC-62 melanoma; 73.1% in the test with LOX IMVI melanoma; 109% in the test on SK-MEL-28 melanoma; 41.5% in the test with SK-MEL-2 melanoma; 121% in the test on EKVX NSCLC. The growth in the test with SN12C renal is 92.7%; in the test with UO-31 renal, 86.4%; with TK-10 renal, 93.8%; in the test with ACHN renal it was 6.67% (active); in the test with CAKI-1 renal it was 41.7%; with A498 renal, 109%. Moreover, the growth was 95.3% in the test on CCRF-CEM leukemia and 78.2% in the test on MOLT-4 leukemia.

As for `O=C1NC(=O)c2c1c1c3ccccc3[nH]c1c1oc3ccc(F)cc3c21`, the growth is 55.1% in the test with HCT-15 colon; 81.9% in the test with HT29 colon; 41.3% in the test on SNB-75 CNS; 89.4% in the test with SNB-19 CNS; 83.4% in the test with U251 CNS; 45% in the test on PC-3 prostate. Also, the growth with SK-MEL-5 melanoma is 53%; in the test with UACC-62 melanoma, 46.1%; with LOX IMVI melanoma it was 66%; in the test on SK-MEL-28 melanoma, 90.6%; in the test on SK-MEL-2 melanoma it was 89.4%; in the test on EKVX NSCLC, 56.4%. Moreover, the growth in the test on SN12C renal is 74.6%; in the test on UO-31 renal it was 25%; in the test on TK-10 renal it was 70.6%; in the test on ACHN renal, 43.2%; in the test on CAKI-1 renal it was 41.2%; in the test on A498 renal, -6.99% (active). Moreover, the growth was 73.6% in the test with CCRF-CEM leukemia and 76.2% with MOLT-4 leukemia.

As for `COc1ccc(C(O)c2cc3c(N)c(C(=O)Nc4cccc(Cl)c4)sc3nc2C)cc1` (stereo not given), the growth in the test on HCT-15 colon was 11.6%; in the test on HT29 colon it was 8.32% (active); in the test on SNB-75 CNS, 31.2%; with SNB-19 CNS, 28.3%; with U251 CNS, 23.6%; in the test with PC-3 prostate it was 27.3%. Further, the growth is -16.9% (active) with SK-MEL-5 melanoma; 27.5% in the test on UACC-62 melanoma; 30.7% with LOX IMVI melanoma; 65.8% in the test with SK-MEL-28 melanoma; 53.7% in the test on SK-MEL-2 melanoma; 48.4% in the test on EKVX NSCLC. Also, the growth in the test with SN12C renal is 22.2%; in the test with UO-31 renal, 45.4%; in the test on TK-10 renal it was 64%; in the test on ACHN renal it was 30.3%; in the test on CAKI-1 renal it was 24.7%; in the test on A498 renal, 8.34% (active). In addition, the growth was 8.82% (active) in the test with CCRF-CEM leukemia and 15.4% with MOLT-4 leukemia.

For `N=c1sc(Cc2cc(Cl)ccc2Cl)cn1CC(=O)c1ccccc1`, the growth with HCT-15 colon is 23.5%; in the test with HT29 colon, 16.1%; with SNB-75 CNS, 5.16% (active); in the test with SNB-19 CNS, 63.6%; in the test on U251 CNS it was 40.4%; in the test with PC-3 prostate it was 62.5%. The growth was 37.3% in the test on SK-MEL-5 melanoma; 17.1% with UACC-62 melanoma; 25.1% with LOX IMVI melanoma; 58.5% in the test with SK-MEL-28 melanoma; 61.6% with SK-MEL-2 melanoma; 54.4% in the test on EKVX NSCLC. In addition, the growth in the test with SN12C renal was 63%; with UO-31 renal, 43.9%; with TK-10 renal, 61.3%; in the test on ACHN renal, 37.3%; in the test with CAKI-1 renal it was 21.1%; with A498 renal, 49%. For the same compound, the growth with CCRF-CEM leukemia is 60%; in the test with MOLT-4 leukemia, 49.8%.

On to `COc1ccc(-c2cc(-c3cc(OC)c(OC)c(OC)c3)c(C#N)c(=O)n2CCCCCC(=O)NO)cc1`, for which the growth is 71.7% in the test on HCT-15 colon; 101% with HT29 colon; 70.1% in the test with SNB-75 CNS; 89.8% in the test on SNB-19 CNS; 81.9% with U251 CNS; 89.4% with PC-3 prostate. The growth in the test with SK-MEL-5 melanoma is 91.4%; in the test on UACC-62 melanoma, 93.3%; in the test on LOX IMVI melanoma it was 78.7%; in the test with SK-MEL-28 melanoma, 109%; with SK-MEL-2 melanoma, 102%; in the test with EKVX NSCLC, 91.3%. Moreover, the growth with SN12C renal was 89.2%; with UO-31 renal, 62.4%; in the test with TK-10 renal, 106%; with ACHN renal, 88.3%; in the test with CAKI-1 renal it was 79.9%; in the test on A498 renal it was 54%. Besides, the figures for the growth with CCRF-CEM leukemia and in the test on MOLT-4 leukemia were 85.7% and 96.6%, respectively.
